12-LOX inh: ALOX12 (human) lipoxygenase inhibition; AID 1671190; purified 12hLO, xylenol orange hydroperoxide absorbance; Potency, µM (doses to about 108 µM), usual class: inhibitors; 1.1% of 580,000 active; P18054
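Hydroperoxide product was detected by ferrous iron/xylenol orange as the 573 to 405 nm absorbance ratio. Arachidonic acid at 40 uM (final) was turned over for 30 min at room temperature by 150 nM human 12hLO, pH 7.0 Hepes buffer, after 15 min compound preincubation.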
G9a block: G9a (human) methyltransferase inhibition; Q96KQ7; G9a H3K9 monomethylation, AlphaScreen, 2 h; Potency, µM (top dose mostly 102 µM), usual class: inhibitors; 8.8% of 350,000 active; AID 504332; also: nearly all actives have a fitted effect of over 75% in size
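AlphaScreen detection with an anti-monomethyl H3K9 antibody quantified product after a 2 h room-temperature reaction containing 500 nM biotinylated H3K9 peptide, 20 µM SAM and 20 nM enzyme, which had been preincubated 15 min with compound.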
Sfp PPTase inh: Sfp phosphopantetheinyl transferase inhibition; Biochemical Sfp PPTase activity, qHTS; 3.5% of 310,000 active; Potency, µM, hits mostly inhibitors;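 also: the enzyme is Sfp with the accession as filed and its product quenches rhodamine fluorescence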
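Buffer: 50 mM Hepes-Na pH 7.6, 10 mM MgCl2, 0.01% Nonidet P-40, 0.01% BSA. Enzyme 15 nM, pre-exposed to compound 15 min; substrates then added and fluorescence change tracked over 30 min.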
JMJD2A Tudor inh: JMJD2A Tudor domain (human) inhibition; Potency, µM (doses to about 114 µM), actives largely listed as inhibitors; O75164; AID 504339; 4.4% of 390,000 active; AlphaScreen JMJD2A-Tudor / H3K4me3 peptide binding; also: nearly all actives have a fitted effect of over 50% in size
Target sequence (O75164 whole entry, looked up, the tested form may be a part): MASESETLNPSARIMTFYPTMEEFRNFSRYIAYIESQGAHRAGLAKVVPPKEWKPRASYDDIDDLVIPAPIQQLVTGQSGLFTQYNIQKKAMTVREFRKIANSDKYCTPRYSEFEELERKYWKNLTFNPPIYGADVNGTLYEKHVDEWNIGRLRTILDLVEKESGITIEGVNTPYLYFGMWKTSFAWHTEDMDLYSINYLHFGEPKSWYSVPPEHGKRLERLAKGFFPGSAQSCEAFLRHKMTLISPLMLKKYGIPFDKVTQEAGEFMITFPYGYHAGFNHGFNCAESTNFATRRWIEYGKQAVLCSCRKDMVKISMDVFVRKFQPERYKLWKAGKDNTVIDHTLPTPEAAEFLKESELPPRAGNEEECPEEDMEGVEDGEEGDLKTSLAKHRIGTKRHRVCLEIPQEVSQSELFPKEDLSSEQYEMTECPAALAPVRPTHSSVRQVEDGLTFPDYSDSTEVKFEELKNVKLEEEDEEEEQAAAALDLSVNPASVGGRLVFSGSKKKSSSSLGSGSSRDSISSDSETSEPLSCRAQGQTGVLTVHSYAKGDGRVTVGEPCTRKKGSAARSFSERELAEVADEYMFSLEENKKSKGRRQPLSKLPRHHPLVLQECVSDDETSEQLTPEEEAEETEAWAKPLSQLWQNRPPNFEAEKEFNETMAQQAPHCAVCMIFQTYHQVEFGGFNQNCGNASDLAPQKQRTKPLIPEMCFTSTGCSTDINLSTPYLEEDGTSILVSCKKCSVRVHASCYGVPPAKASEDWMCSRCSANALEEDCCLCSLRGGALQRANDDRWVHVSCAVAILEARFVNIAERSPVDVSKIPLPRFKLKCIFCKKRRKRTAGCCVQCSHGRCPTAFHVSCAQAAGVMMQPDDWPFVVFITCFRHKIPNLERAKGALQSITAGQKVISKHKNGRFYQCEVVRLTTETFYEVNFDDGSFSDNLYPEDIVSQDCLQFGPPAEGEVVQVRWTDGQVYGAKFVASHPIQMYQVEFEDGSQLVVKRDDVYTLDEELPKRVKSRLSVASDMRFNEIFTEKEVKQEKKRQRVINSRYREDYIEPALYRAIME
HP1b chromo inh: inhibitors of HP1-beta chromodomain binding to methylated histone tails; 0.56% of 390,000 active; Potency, µM (highest dose often 114 µM), actives largely listed as inhibitors; AlphaScreen HP1-beta / biotin-H3K9me3 peptide binding; also: nearly all actives have a fitted effect of over 70% in size
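HP1-beta protein (50 nM final) preincubated 30 min at room temperature with biotinylated H3(1-18)K9me3 peptide (50 nM) in PBS pH 7.4, 0.01% Tween-20, then compound added for 30 min. AlphaScreen streptavidin donor/nickel chelate acceptor beads (10 ug/mL final), 30 min dark, luminescence read.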
BAZ2B block: blocks human BAZ2B; 4.4% of 360,000 active; Potency, µM (doses to about 114 µM), actives largely listed as inhibitors; AID 504333; AlphaScreen BAZ2B-H3K14Ac peptide displacement; Q9UIF8; also: nearly all actives have a fitted effect of over 60% in size
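Compounds, titrated to a top concentration of 110 uM, were incubated 30 min at room temperature with preformed BAZ2B/acetyl-K14 H3 peptide complex (50 nM each). Proximity signal was measured by AlphaScreen after 20 min with beads.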
A number is an active result; . = inactive; ? = inconclusive; / = no result given; ! = not active in a repeat; [ ] = another dose, or the depositor's remark. Rows were chosen to be rich in hits. Some 8.7% of all compounds tested hit in one or more screens of this group. Calls follow the shape of the dose curve; as a rule, active = well fitted curve in the direction sought with a large enough effect; inconclusive = small, poorly fitted or top-dose-only effect, or another doubt; inactive = no such curve, though single readings can be large; an effect the other way counts as inactive or inconclusive.

SMILES	12-LOX inh	G9a block	Sfp PPTase inh	JMJD2A Tudor inh	HP1b chromo inh	BAZ2B block
O=C(O)[C@]12CCCN[C@@H]1CCN(Cc1ccc(-c3ccccn3)cc1)C2	.	/	/	/	/	/
Fc1ccc(-c2csc(=S)[nH]2)cc1	7.9µM!	?	11µM	22µM	.	50µM
COc1ccccc1C(=O)NC(CCSC)C(=O)OCC(=O)NC(=O)NCc1ccco1 (centres undefined)	.	.	.	?	.	50µM
C=CCNC(=O)C(NC(=O)c1ccc(OC)cc1)C1CCN(C(=O)c2cccc(F)c2)CC1 (centres undefined)	.	/	/	/	/	/
COc1ccc(C(Nc2cc(C)ccn2)c2ccc3ccc(C)nc3c2O)cc1 (centres undefined)	?	4µM	.	?	.	.
Cc1ccc(/C=C/c2ccc3cccc(O)c3n2)s1	.	28.2µM	.	.	.	.
COc1ccc2[nH]c(=O)c(CN(C)S(=O)(=O)c3ccc(C)cc3)cc2c1	.	/	/	/	/	/
COC[C@@H]1CN(C(=O)Cc2c(F)cccc2Cl)C[C@H]1C(N)=O	.	/	/	/	/	/
CCC(C)c1ccc(NC(=S)NCCn2cc(Br)cn2)cc1 (centres undefined)	?	?	.	.	.	.
O=C1c2ccccc2C(=O)C1(CO)c1ccccc1	.	44.7µM	.	.	.	.
O=C(NCc1ccco1)Nc1ccccc1Cl	.	.[12.7 µM]	.	.	.	.
CCCNC(=O)c1ccc2[nH]c3c(c2c1)CCCC3	.	/	/	/	/	/
CCOC(=O)c1c(N)ssc1=S	?	1µM	22.4µM	?	?	?
COc1cccc(-c2nc3c(c(SCC(=O)N4CCOCC4)n2)Cc2c(CO)cnc(C)c2O3)c1	/	14µM	.	?	.	?
O=C(Cn1cnc2cc([N+](=O)[O-])ccc2c1=O)Nc1ccc2c(c1)OCO2	?	39.8µM	.	.	.	?
COc1cc(-c2nc3ccc(Cl)cn3c2Nc2ccc3c(c2)OCO3)ccc1O	.	13µM	/	32µM	?	/
O=C(NCc1ccccc1)c1cnc2n1CCN(Cc1cccc(O)c1)CC2	.	/	/	/	/	/
CC(=O)N1CCc2c(sc(NC(=O)CS(=O)(=O)c3ccc(F)cc3)c2C(N)=O)C1	.	50.1µM	/	.	.	.
CC(C)CC(=O)Nc1ccc(C(=O)COc2ccc(-c3nnco3)cc2)cc1	.	.	.	79.4µM	.	.
O=C(O)C(c1ccccc1)N1C(=O)/C(=C/c2cccs2)SC1=S (centres undefined)	?	/	.	3.98µM	.	.
Cc1n[nH]c(C)c1C(N)C(=O)NCc1cc(C(F)(F)F)ccc1F (centres undefined)	.	/	/	/	/	/
Cc1ccc(S(=O)(=O)N2CCN(c3ccc(NCc4ccccc4)nn3)CC2)cc1C	.	/	/	/	/	/
Cc1ccc2nc(NC(=O)CN3C(=O)NC4(CCCC4)C3=O)sc2c1	?	?	/	.	.	.
COc1ccc(/C=N/N(Cc2ccccc2)c2ccccc2)cc1O	?	28µM	.	10µM	40µM	28µM
CC1CCc2c(nc3ncnn3c2N2CC(C)OC(C)C2)C1 (centres undefined)	?	.[2.33 µM]	.	.	.	.
SMILES	12-LOX inh	G9a block	Sfp PPTase inh	JMJD2A Tudor inh	HP1b chromo inh	BAZ2B block
Cn1cc(-c2cc(=O)c3ccnc(NCc4ccc5c(c4)OCO5)c3o2)cn1	.	/	/	/	/	/
COc1cc2ncnc(NCc3cccc(Cl)c3)c2cc1OC	.	40µM	.	.	.	.
Cc1ccc(S(=O)(=O)N2CCOCC2)cc1NC(=O)CSc1nc(C)c(C)n1C1CCCC1	.	/	/	/	/	/
COc1ccccc1NC(=O)CN1CCN(CC(=O)Nc2ccc(OC)c(OC)c2)CC1	.	?	.	.	.	.
O=S(=O)(O)NCC(O)CCl (centres undefined)	.	/	/	/	/	/
CCCCn1c(-c2cccnc2)n[nH]c1=S	.	25.1µM	?	8.91µM	.	.
COC(=O)c1[nH]c(C)c(/C(O)=C2\C(=O)C(=O)N(CCN3CCOCC3)C2c2ccc(C)o2)c1C (centres undefined)	?	45µM	.	?	.	.
COCCNCCOc1ccc(C)cc1[N+](=O)[O-]	?	.	.	25.1µM	?	?
Cc1cccc(NC(=S)N2CCCC2)c1	.	/	.	.	.	.
Cc1ccn(CC(=O)N2C[C@@H](COc3ccccc3)[C@H](C(N)=O)C2)n1	.	/	/	/	/	/
Cc1ccc2nc(SCC(=O)Nc3ccc(C(N)=O)cc3)[nH]c2c1	.	40µM	.	.	?	.
Cc1cc(CNC(=O)[C@@H]2C[C@H]2[C@@H](NP(=O)(c2ccccc2)c2ccccc2)c2ccccc2)nn1C	/	/	.	/	/	/
COc1ccc(Sc2ccc(/C=C3\C(=O)NN(c4ccccc4)C3=O)o2)cc1	28µM	10µM	.	?	.	8.9µM
CCOC(=O)c1ccc(-n2c(CN(CC)CC)nc3ccc([N+](=O)[O-])cc3c2=O)cc1	.	10µM	22µM	?	.	/
Cc1[nH]c2ccc(-c3n[nH]c(=S)n3Cc3ccccc3)cc2c1C	?	7.9µM	.	?	.	?
CCC(CO)Oc1cc(NC(=O)c2ccccc2F)c2ncn(C(C)C)c2c1 (centres undefined)	28µM	/	/	.	.	/
CC1CCCC(NC(=O)Cc2cccc3ccccc23)C1C (centres undefined)	.	/	/	/	/	/
COC(=O)C1CSc2[nH]c(=O)sc2C1c1ccc(OC)c(OC)c1 (centres undefined)	.	71µM	.	.	.	.
CCCCC(NC(=O)Cc1c(C)c2cc3c4c(oc3cc2oc1=O)CCCC4)C(=O)O (centres undefined)	.	?	.	.	.	.
CCOC(=O)C1=C(C)NC(C)=C(C(=O)OCC)C1c1ccco1	.	/	.	.	.	.
CC(=O)N1CCN(c2ccc(NC(=O)COc3c(C)cc(C)cc3Cl)cc2)CC1	13µM	/	/	/	/	/
CS(=O)(=O)Nc1ccc(-c2nc3ccccc3s2)cc1	.	?	/	.	.	.
O=C(c1cc(COc2ccc(F)cc2Cl)on1)N1CCCCCCC1	.	.	.	20µM	.	.
Cc1ccc(Nc2c(-c3ccccn3)nc3ccc(Br)cn23)cc1	.	.	/	?	.	.
CCn1c(OC)nc2c1c(=O)n(C)c(=O)n2C	.	/	.	.	.	.
SMILES	12-LOX inh	G9a block	Sfp PPTase inh	JMJD2A Tudor inh	HP1b chromo inh	BAZ2B block
COc1cc2c(cc1OC)C(CC#N)=NC(C)(C)C2	/	?	79µM	.	.	.
COc1ccc(NC(=O)/C(C#N)=C/c2ccc(Br)o2)cc1	?	.[12.7 µM]	?	?	.	50.1µM
CC(=O)c1c(C)[nH]c(-c2csc(CC(=O)Nc3ccccc3C)n2)c1C	.	/	/	/	/	/
CCN1CCN(CCNC(=O)Cc2cccn2-c2ccc(C)cc2)CC1	.	/	/	/	/	/
COc1ccc(NC(=S)c2ccc3ccccc3n2)cc1	/	7.94µM	22.4µM	39.8µM	10µM	11.2µM
COC(=O)COc1coc(CN2CCN(c3ccccc3)CC2)cc1=O	.	/	/	/	/	/
CC(C)(C)c1ccccc1NC(=O)c1ccc(N2CCCCS2(=O)=O)cc1Cl	.	/	/	/	/	/
CCOC(=O)C(NC(=O)c1cc(C)cc(C)c1)C(=O)OCC	.	/	/	/	/	/
COC(=O)C1(Cc2ccccc2)NC(c2ccccc2C)C2C(=O)N(c3ccc4c(c3)OCO4)C(=O)C21 (centres undefined)	.	0.794µM	.	.	.	.
